Screening data deposited in PubChem BioAssay by several laboratories.
ABCB6 inh 2 = human ABCB6 transporter inhibition. K562-ABCB6 porphyrin accumulation, flow cytometry, 1 h; active compounds read low. fluorescence ratio to DMSO, % at 10 µM. hit rate 0.19% among 360,000. AID 602162;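 active = fluorescence ratio to DMSO below 75%, the collection mean minus 3 SD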;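 also: signal is porphyrin accumulated inside mitochondria; 100% equals median channel fluorescence of DMSO control wells; lower ratio means ABCB6 inhibition with less porphyrin fluorescence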
NOD2-RIPK2 inh = inhibitors of human NOD2-RIPK2 interaction; hit rate 0.38% among 360,000; O43353; CHO BLA complementation NOD2-RIPK2, CCF4 ratio; AID 624267; inhibition, % at 4.98 µM; in the data active = inhibition above about 21%;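 also: 0% = vehicle only and 100% = reference blocker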
Target sequence (O43353 whole entry, looked up): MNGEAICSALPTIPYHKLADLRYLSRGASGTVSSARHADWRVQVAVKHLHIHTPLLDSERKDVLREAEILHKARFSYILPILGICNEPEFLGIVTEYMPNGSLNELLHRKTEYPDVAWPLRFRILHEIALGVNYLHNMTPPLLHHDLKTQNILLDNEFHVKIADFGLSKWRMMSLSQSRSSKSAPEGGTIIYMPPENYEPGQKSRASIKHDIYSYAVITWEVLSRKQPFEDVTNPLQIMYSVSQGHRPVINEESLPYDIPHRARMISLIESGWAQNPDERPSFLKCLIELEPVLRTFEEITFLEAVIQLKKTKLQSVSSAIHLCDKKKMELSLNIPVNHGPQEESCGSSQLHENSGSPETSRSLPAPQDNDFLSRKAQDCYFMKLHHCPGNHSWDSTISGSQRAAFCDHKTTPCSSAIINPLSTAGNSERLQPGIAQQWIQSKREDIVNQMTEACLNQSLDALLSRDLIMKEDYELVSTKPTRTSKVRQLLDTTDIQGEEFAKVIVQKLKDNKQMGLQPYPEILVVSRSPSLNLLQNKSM
Myeloid diff MLP = compounds promoting myeloid differentiation; calls only at 10 µM; hit rate 1% among 360,000; ER-HoxA9 myeloid progenitors, lysozyme-GFP differentiation, flow cytometry; AID 624256;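 active = normalized GFP-positive differentiation at or above the plate's own cutoff, the solvent-only control mean plus 3 SD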;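 also: cells exposed to compound for four days before flow analysis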
TLR4-MyD88 BLA = TLR4-MyD88 interaction inhibition in cells; inhibition, % at 8.4 µM; O00206+Q99836; hit rate 0.18% among 200,000; HeLa CL3-4 TLR4/MyD88 BLA complementation, FRET ratio; in the data active = inhibition above about 25%;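 also: 0% = vehicle and 100% = reference inhibitor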
TLR9-MyD88 inh = TLR9-MyD88 interaction inhibition; Q9NR96+Q99836; CHO BLA complementation TLR9-MyD88, CCF4 FRET ratio; inhibition, % at 4.98 µM; hit rate 0.21% among 340,000; AID 504734;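 active = inhibition above the mean over all tested compounds plus 3 SD, cut at about 21% in these data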;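 also: 0% = DMSO only wells and 100% = clavulanate BLA inhibitor control wells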
Myeloid diff = myeloid differentiation induction. shares compounds with Myeloid diff MLP. ER-HoxA9 myeloid progenitors, GFP/Mac1 double-positive flow. calls only. hit rate 2% among 2,300. AID 651706;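 active = share of green or green-and-red cells above 9 and 9% in run 1 or 4 and 3% in run 2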
GFP autofluor = compound fluorescence in myeloid differentiation counter-screen | shares compounds with Myeloid diff MLP | ER-HoxA9 myeloid progenitors, no estrogen, GFP autofluorescence flow cytometry; vehicle wells 0%, positive control 100% | fluorescence response, % (no concentration beside the values) | hit rate 7.4% among 2,300 | AID 651707;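 active = over 5% cells positive for green fluorescent reporter, or over 2% positive for both it and APC stain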;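 also: range taken on the double positive population between DMSO and positive control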
* hit, by the source's call; i = inactive; ? = inconclusive; . = no result given; + = active, no number. The list is not random: actives were taken first. Their share in the collection is about 1.7%.

SMILES | ABCB6 inh 2 | NOD2-RIPK2 inh | Myeloid diff MLP | TLR4-MyD88 BLA | TLR9-MyD88 inh | Myeloid diff | GFP autofluor
CCc1noc(C)c1C(=O)Nc1cc(Cl)ccc1N1CCCC1 | 98 | -7 | i | . | -11 | . | .
CC1CCN(S(=O)(=O)c2ccc(Cl)cc2)CC1 | 103 | 0 | i | -10 | -18 | . | .
COc1ccccc1N1CCN(C(c2ccc(N(C)C)cc2)c2nnnn2CCc2ccccc2)CC1 (centres undefined) | 98 | 9 | + | 9 | -2 | i | 8.2*
CCOC(=O)Cc1cnc(NC(=O)NC(C(=O)OCC)(c2ccccc2)C(F)(F)F)s1 (centres undefined) | 100 | -8 | i | 6 | -7 | i | 2
O=C(Nc1ccc(-c2nc3ccccc3o2)cc1)c1ccc(N2CCOCC2)c([N+](=O)[O-])c1 | 93 | -6 | . | 1 | -6 | . | .
COc1ccc(OC)c(C2C=C(c3ccc(C)c(C)c3)Nc3nnnn32)c1 (centres undefined) | 97 | 9 | i | . | -1 | . | .
CC(C)(C)OC(=O)C[C@H]1C/C=C\C[C@H](CC(=O)N(CCO)Cc2ccccc2)C(=O)N[C@@H](c2ccccc2)COC1=O | 94 | -9 | i | . | 7 | . | .
CSC1=NSC2=NC(=O)/C(=C/c3coc4ccc(O)cc4c3=O)C(=N)N12 | 303 | 3 | + | -13 | 3 | i | 2
COc1ccccc1Nc1c2c(nc3ccccc13)CCC2 | 94 | -6 | + | . | 6 | i | 1
O=C(CCCN1C(=O)/C(=C/c2ccco2)SC1=S)Nc1cccc(C(=O)O)c1 | 97 | 2 | i | . | -4 | + | 0
CCCCSc1nnc(CCCCCNC(=O)OC(C)(C)C)o1 | 80 | -7 | + | 10 | 1 | i | 1
CC(C)OC(=O)NCCOC(=O)Nc1cccc(Cl)c1 | 99 | 1 | i | -2 | -4 | . | .
N#C/C(=C/C1=C(N2CCOCC2)C(=C/c2cccc([N+](=O)[O-])c2)/CC1)C(=O)Nc1ccccc1F | 745 | -6 | + | . | -1 | i | 46*
CCCCN(C(=S)SC)C1CCS(=O)(=O)C1 (centres undefined) | 93 | -14 | i | . | . | . | .
Cc1nc2ccccc2n1C(C)c1nc2ccccc2n1CC(=O)c1ccc(OC(F)(F)F)cc1 (centres undefined) | . | 9 | i | . | . | . | .
COc1ccc(C(=O)NC(=S)Nc2cccc(S(=O)(=O)N3CCOCC3)c2)cc1 | 88 | 5 | i | 9 | 2 | i | 0
CCN1CCN(CCCNC(=O)CS(=O)(=O)Cc2nc(-c3cccc(OC)c3)oc2C)CC1 | 102 | 1 | i | . | -15 | i | 1
CNC(=O)C1(C)CCN1C(=O)Cc1ccc(C(C)C)cc1 (centres undefined) | 97 | 0 | i | . | . | . | .
CCC(C)[C@H](NC(=O)[C@@H]1Cc2c([nH]c3ccccc23)C2c3ccccc3C(=O)N21)C(=O)NCC1CCCO1 (some centres undefined) | 103 | -6 | + | . | -13 | i | 0
O=c1c2c(nc3n1CCCCC3)-c1ccccc1CC21CCCCC1 | 105 | -4 | i | -4 | 3 | i | 0
CC1CCCN(C(=O)COC(=O)c2cc(-c3cccs3)nn2-c2ccccc2)C1 (centres undefined) | 92 | 4 | i | . | -5 | . | .
Cn1cc(-c2cnc3c(NC=O)cc(-c4cccc(C(F)(F)F)c4)cn23)cn1 | 89 | 6 | + | . | . | i | 2
COc1cccc(C=Nc2cccc3c(=O)[nH][nH]c(=O)c23)c1O | 102 | 8 | + | 0 | 4 | i | 0
CC(C)(C)OC(=O)N(CCc1ccccc1)Cc1ccccc1OCc1cccc(NC(=O)C2CC2)c1 | 89 | -7 | + | . | -6 | i | 0
O=C(CCS(=O)(=O)c1ccccc1)N(CCCN1CCOCC1)c1nc2ccc(F)cc2s1 | 104 | 14 | ? | . | -2 | . | .
COC(=O)C1=NN(c2cccc(C)c2)C2C(=O)N(c3ccccc3OC)C(=O)C12 (centres undefined) | 98 | 5 | i | 2 | 3 | . | .
O=C(Nc1nc(-c2cccnc2)cs1)c1ccc(S(=O)(=O)N2CCOCC2)cc1 | 96 | 0 | i | -13 | -12 | i | 2
COc1ccccc1Nc1nc2c(s1)CCC2 | 99 | -5 | i | 14 | -5 | i | 0
